# E coli growth-1: counter-screen for AddAB inhibitors: E. coli growth inhibition. E. coli V3065 growth, OD600 absorbance, 18 h. inhibition, % at 11.9 µM. 0.27% of 330,000 active. AID 449728;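 active means inhibition above the campaign's mean inhibition across all tested compounds plus 3 SD, cut at about 9.9% in these data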;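 further: uninfected addAB+ strain grown without phage in ampicillin broth; 0% = DMSO wells and 100% = ciprofloxacin 0.95 µg/ml wells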
# E coli growth-2: blocks Escherichia coli growth. AID 1053175. OD600 absorbance (no concentration beside the values). 0.21% of 330,000 active. OD600, 23 h; active compounds read low;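 active means OD600 absorbance below the run mean of sample wells minus 3.6 SD, in any replicate, cut at about 0.56 in these data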
# AddAB inh: less growth of phage-infected E. coli with AddAB; E. coli expressing H. pylori AddAB, absorbance growth; inhibition, % at 11.9 µM; 0.29% of 330,000 active; AID 435030; in the data active means inhibition above about 12%;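 further: 0% = vehicle wells of infected cells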
# phage Ecoli inh: E. coli growth loss with phage present; AID 651602; inhibition, % at 11.9 µM; 0.26% of 360,000 active; growth absorbance; in the data active means inhibition above about 11%
# p-CIP stab down: compounds decreasing mouse p/CIP protein stability; AID 1984; F442A p/CIP-EGFP cells, EGFP fluorescence, 16 h; decrease of EGFP signal, % at 10 µM; 0.01% of 290,000 active; Q05BA5;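 active means EGFP signal decrease of at least 30% at 10 µM or well 3 SD below plate mean, unless failing retest; inactive means the rest, including hits failing retest or dose response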
# Tat export inh: blocks Tat-dependent protein export in E. coli. E. coli MC4100 TorA-mCherry Tat export, fluorescence. 0.036% of 340,000 active. inhibition, % at 10 µM;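 active means mean replicate inhibition at least 50% and at least half of replicates individually reaching 50%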;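 further: exported cargo escapes ClpAP degradation while cytoplasmic cargo is degraded and loses fluorescence; 0% = median of neutral control wells and 100% = median of NaSCN control wells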
# RecBCD conf: confirmation: growth loss of phage-infected RecBCD+ E. coli (RecBCD inhibitor screen). shares compounds with phage Ecoli inh. inhibition, % at 11.9 µM. E. coli V66 + T4 2- phage, growth OD. 45% of 890 active. AID 651982;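 active means mean inhibition over triplicates exceeding the hit threshold derived in the original primary screen, cut at about 11% in these data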
# Ecoli viability: inhibits E. coli viability, flagging RecBCD hits as nonselective; shares compounds with phage Ecoli inh; absorbance (OD) growth; inhibition, % at 11.9 µM; 29% of 890 active; AID 651983; in the data active means inhibition above about 20%;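 further: E. coli strain V66 grown with compound alone and no phage infection; 0% = bacteria with DMSO vehicle only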
# AddAB phage OD: growth loss of phage-infected AddAB E. coli, RecBCD counter-screen | shares compounds with phage Ecoli inh | E. coli expressing H. pylori AddAB + T4 phage, OD growth; gene 2 mutant T4, recBCD-deleted host | inhibition, % at 11.9 µM | 45% of 890 active | AID 651984;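 active means mean inhibition above the solvent-only control wells' mean plus 3 SD, cut at about 22% in these data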;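 further: higher means less bacterial growth from phage killing when AddAB is blocked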
# Numbers without * were called inactive; / = no result given. A selection: hits, their analogues and other compounds. The true share with any hit is near 0.51%.
SMILES,E coli growth-1,E coli growth-2,AddAB inh,phage Ecoli inh,p-CIP stab down,Tat export inh,RecBCD conf,Ecoli viability,AddAB phage OD
O=c1[nH]nnc2c1ncn2C1OC(CO)C(O)C1O (stereo unspecified),/,/,/,16.5*,/,/,23.3*,16.6,28.3*
C/C(CC(=O)Nc1ccccn1)=N\NC(=O)c1ccccc1O,8.9,/,9.7,19.3*,-10.9,0.9,8.6,10.0,12.4
Clc1cccc2c1Sc1ccccc1CC2N1CCNCC1 (stereo unspecified),1.2,0.53,3.4,3.4,-10.8,8.8,/,/,/
CC(C)C(NC(=O)c1ccccc1)C(=O)OCC(=O)N1CCN(c2ccccc2)CC1 (stereo unspecified),-0.2,0.675,-0.3,0.7,/,0.0,/,/,/
COc1cccc(NC(=O)Nc2nc(SC(C)(C)C)ns2)c1,8.0,0.601,5.2,12.6*,-3.7,-20.7,4.7,4.2,14.8
CC(C)(C)c1cc2nc3c(c(=O)n2[nH]1)CN(Cc1ccccc1)C3=O,2.0,0.653,1.4,12.2*,-17.2,/,-0.5,0.0,-0.5
NC(=O)CC(NC(=O)c1ccccc1)c1ccc(NCCc2ccc(Cl)cc2)c([N+](=O)[O-])c1 (stereo unspecified),-1.5,0.7,1.4,2.2,-5.0,-18.8,/,/,/
CC(=NNc1cc(C)c2cc(C)ccc2n1)c1ccccn1,/,/,/,16.9*,/,/,1.0,0.8,2.5
O=c1c(O)cccc2cc(O)c(O)c(O)c12,11.1*,0.625,11.1,14.2*,0.5,52.7*,7.9,9.2,9.9
Cc1cc2cc(CCNC(=O)c3cccs3)c(=O)[nH]c2cc1C,7.4,0.689,11.4,14.1*,-6.7,-9.2,5.5,6.3,8.4
Cc1ccc(S(=O)(=O)N2CCOCC2)cc1C(=O)Nc1nc2ccccc2[nH]1,0.9,0.748,1.6,2.8,-15.3,-0.8,/,/,/
COc1cccc(C=NNc2nnc(C)n2N)c1O,/,0.646,/,/,/,/,/,/,/
Cc1cccc(N2CC(C(=O)Nc3nnc(SCc4cccnc4)s3)CC2=O)c1 (stereo unspecified),-1.9,0.712,2.5,1.0,-12.1,-8.0,/,/,/
CSc1ncccc1C(=O)Nc1ccncc1,-2.1,0.744,0.3,0.1,-17.2,6.1,/,/,/
Cc1c(Cl)c(C(F)F)nn1CC(=O)NC1C(=O)N2C(C(=O)O)=C(CSc3nnnn3C)CSC12 (stereo unspecified),/,0.65,/,6.0,0.7,-3.0,/,/,/
OCC1OC(n2cnc3c(=S)nc[nH]c32)CC1O (stereo unspecified),/,0.71,/,17.9*,/,5.9,1.1,-1.5,-1.6
Cc1ccc(OCCC(=O)OCC(=O)NCCc2ccccc2)cc1,0.5,0.651,1.1,3.8,-5.4,1.3,/,/,/
N#Cc1c(Nc2ccccc2)[n+]([O-])c2ccc(Cl)cc2[n+]1[O-],/,/,/,12.5*,/,-3.6,16.1*,16.9,49.4*
O=C(CS(=O)(=O)c1ccc(Br)cc1)N1CCOCC1,3.4,0.724,1.0,0.3,10.3,1.8,/,/,/
Fc1cc(F)cc(NC(=S)N2CCN(c3ncccn3)CC2)c1,0.4,0.655,-0.6,3.2,-4.6,-11.0,/,/,/
FC(F)Sc1ccc(NC(=S)NCc2ccccc2)cc1,6.2,0.57,8.6,12.7*,1.9,-2.2,6.9,9.0,7.0
Cn1nnnc1SCC(=O)Nc1ccccc1Br,0.9,0.67,0.9,-0.4,-2.6,-0.5,/,/,/
CCOc1ccccc1N1CCN(Cc2cccc(OC)c2O)CC1,2.6,0.656,3.2,1.5,0.3,-15.7,/,/,/
O=C(COC(=O)c1cccc(S(=O)(=O)N2CCCCC2)c1)NC1CCCc2ccccc21 (stereo unspecified),-1.4,0.7,2.3,-1.3,8.5,-5.9,/,/,/
O=C(Nc1ccc(Cl)cc1)c1cc2c(cc1O)[nH]c1ccccc12,10.2*,0.171*,10.9,11.6*,-2.5,0.1,10.5,14.5,4.4
SMILES,E coli growth-1,E coli growth-2,AddAB inh,phage Ecoli inh,p-CIP stab down,Tat export inh,RecBCD conf,Ecoli viability,AddAB phage OD
CC(=O)Nc1cccc(NC(=O)Nc2cccc(F)c2)c1,-3.4,0.662,-0.3,3.9,-2.8,-1.8,/,/,/
O=C(NNC(=O)c1cc2ccccc2cc1O)NC1CCCCC1,/,0.729,/,13.1*,3.8,2.2,8.6,9.0,5.3
Oc1ccc(C=NNC(=S)Nc2cccnc2)nc1,/,/,/,21.3*,/,1.3,18.7*,21.4*,36.2*
O=C1SCCN1N=Cc1ccc([N+](=O)[O-])o1,/,0.063*,/,68.5*,/,-2.0,61.8*,98.2*,99.8*
O=C1NC(=S)S/C1=C\C=C\c1ccc([N+](=O)[O-])o1,/,0.0705*,/,95.7*,-24.6,67.6*,99.3*,99.2*,99.2*
Oc1ccc(-c2nc3ccccc3nc2-c2ccccc2)cc1,0.3,0.701,0.5,32.6*,-6.1,-1.0,-1.3,-1.3,-0.5
O=C(N/N=C\C=C\c1ccc([N+](=O)[O-])o1)c1cccs1,/,/,/,98.3*,-20.3,22.7,105.3*,106.6*,103.7*
COc1ccccc1N1CCN(Cc2cc(Br)c(O)c3ncccc23)CC1,12.2*,0.803,10.4,11.6*,-10.7,-4.1,4.1,6.9,-3.3
O=C(NNc1cc(Cl)ccc1Cl)c1cccs1,1.0,0.658,4.5,53.8*,-19.9,-8.5,0.8,-0.1,4.3
COc1nccnc1NS(=O)(=O)c1ccc(N=Cc2c(C)[nH]n(-c3ccc(Cl)cc3)c2=O)cc1,4.7,0.678,3.2,6.5,3.6,/,/,/,/
Cc1cc(Cl)ccc1NNC(=O)c1cccs1,3.1,0.637,4.5,5.8,-6.8,-14.8,/,/,/
O=C1C(F)=CC(COC(c2ccccc2)(c2ccccc2)c2ccccc2)OC1n1cc(F)c(=O)[nH]c1=O (stereo unspecified),/,/,/,12.1*,/,-3.6,8.9,1.4,25.7*
Cc1ccc(S(=O)(=O)NCC2(c3ccccc3)CCN(C)CC2)cc1,/,0.663,/,-1.7,-5.2,2.4,/,/,/
CCCS(=O)(=O)c1c(S(=O)(=O)CCC)c2c(C)cccn2c1C(N)=O,1.7,0.702,3.4,2.0,-3.4,1.6,/,/,/
Cc1c(-n2cc(C(=O)O)c(=O)c3cc(F)c(N4CCCC(O)C4)c(F)c32)c(=O)n(-c2ccccc2)n1C (stereo unspecified),0.8,0.717,2.4,0.7,4.5,5.9,/,/,/
CCN1/C(=C/C=C/C=C/C=C/c2sc3ccccc3[n+]2CC)Sc2ccccc21,-1.6,0.846,-0.8,2.0,-10.4,-9.3,/,/,/
O=C(Nc1ccc2[nH]ncc2c1)c1ccc(F)cc1,0.3,0.698,3.6,11.5*,-3.6,-1.8,-1.5,-1.8,-1.9
On1onc2c3cc(-c4ccccc4)nc3ccc21,11.5*,0.469*,11.1,12.7*,-14.2,-11.8,6.6,11.1,4.5
CCCC(=O)N1CCC1(C)C(=O)NS(=O)(=O)c1ccccc1Cl (stereo unspecified),/,/,/,-0.1,/,/,/,/,/
O=C(Nc1ccccc1)Nc1cc(OCC(F)(F)F)cc(OCC(F)(F)F)c1,/,0.693,/,15.7*,-14.3,-3.2,4.0,6.1,2.2

# Compound activity: PubChem BioAssay, several laboratories
